For 39 molecules, growth results are on record in PubChem BioAssay (NCI).

SMILES strings stand for the structures. The panel holds about 83,000 compounds, 20% with a hit somewhere; the sample as a whole holds those more often.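 Interpretation: 100, growth as untreated; towards 0, rising growth inhibition; 0, no net growth; 0 to -100, cell death. Compounds scoring below 10 were considered active.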 A number with no mark means an inactive call. The source made the active and inactive calls.

One experiment has as its system SF-295 CNS. The experiment is described as follows: NCI-60 one-dose screen, 48 h (100 = growth as untreated, 0 = no growth, -100 = all killed). To be noted: 10 µM unless noted.
With `O=C1/C(=C/c2ccc(O)cc2)COc2ccc(O)cc21`, the growth is 107%.

Regarding `O=C(c1nc2ccccc2[nH]1)C1[C@@H](c2cccc(O)c2)C2CC3CCCCC3N2[C@@]12C(=O)Nc1cc(Cl)ccc12` (some centres not stated), the growth was 37.2%.

For `O=c1oc2ccc(Br)cc2c(=O)n1-c1ccc(Br)cc1F`, the growth is -73.6% (active).

With `O=C(/C=C/c1ccc(C(F)(F)F)cc1)c1ccc(Nc2nc(NCCO)nc(N3CCOCC3)n2)cc1`, the growth is 81.4%.

As to `C#CCn1cc(C=C2C(=O)N(C)C(=O)N(C)C2=O)c2cc(Cl)ccc21`, the growth was 96.4%.

Consider `COc1ccc(/C=C2/SC(=O)N(CC(=O)N3CCN(c4cc5c(cc4F)c(=O)c(C(=O)O)cn5C4CC4)CC3)C2=O)cc1`, for which the growth is 101%.

With `CCOC(=O)C1=C(C)N=c2s/c(=C\c3ccccc3O)c(=O)n2C1c1ccc(OC)c2ccccc12` (configuration not stated), the growth was -83.5% (active).

With `Nc1ccc(-c2ccc(-c3ccccc3N)c3[nH]c4ccccc4c23)cc1`, the growth was 22.2%.

As for `CCOC(=O)c1c2c(n3cccc(Cl)c13)C(=O)c1ncccc1C2=O`, the growth is 63.9%.

In the case of `O=C(Nc1ccc(C23CC4CC(CC(c5ccccc5)(C4)C2)C3)cc1)c1cccs1`, the growth is 105%.

Take `Cc1ccc2sc3c(NCCCNCCO)nc4ccccc4c3c(=O)c2c1`: the growth is 84.2%.

Take `COc1ccccc1N1CCN(C(CNS(=O)(=O)c2ccc(Cl)cc2)c2cccnc2)CC1` (configuration not stated): the growth is 2.26% (active).

For `CCn1c(-c2nonc2Nc2ccc(OC)cc2)nc2ccccc21`, the growth is 132%.

As to `O=C(Nc1ccc(N2CCNCC2)cn1)c1[nH]ncc1Nc1ncnc2sc3c(c12)CCC3`, the growth was 104%.

For `O=C(/C=C/c1cccc(Cl)c1)OCc1ccc2cc1OCC#C/C=C\C#CCO2`, the growth is 109%.

Turning to `C[n+]1c2ccccc2nc2ccc(NCCO)cc21`, the growth was 98.5%.

On to `Nc1nc2c(ncn2[C@@H]2O[C@H](CS)[C@@H](O)[C@H]2O)c(=O)[nH]1`, for which the growth was 98.2%.

Take `CC/C(=C(\CC)c1ccc(OCC[N+](C)(C)C)cc1)c1ccc(OC)cc1`: the growth was 76.2%.

Regarding `O=C(Nc1ccc(F)cc1F)c1cc(I)ccc1O`, the growth was 1.39% (active).

For the molecule `CC(C)Cn1c2c(c(=S)[nH]c1=O)CCC2`, the growth is 107%.

In the case of `CNCCNc1nc2ccccc2c2c(=O)c3cccc(C)c3sc12`, the growth is 76%.

As to `COC(=O)c1c2c(c(C)[n+]([O-])c1C)C(=O)C(NCc1ccc(F)c(F)c1)=CC2=O`, the growth is 18.2%.

As to `O=C(Cn1cc(COc2ncnc3c2cnn3-c2ccccc2)nn1)Nc1ccccn1`, the growth was 102%.

For another experiment, the system named is SF-539 CNS. The description is as above. Conditions: 10 µM unless noted.
Turning to `NCCNc1nc2ccccc2c2c(=O)c3cc(F)cc(Cl)c3sc12`, the growth is 58.6%.

As for `C=C1C(=O)O[C@H]2[C@H]1CC/C(COC(=O)/C=C\C(=O)O)=C\CC[C@@]1(C)O[C@@H]21`, the growth was 93.2%.

`COc1ccccc1C(=O)/C=C/c1ccccc1`: the growth is 91.6%.

In the case of `Cn1cc([C@@H]2Nc3ccc4[nH]ncc4c3[C@H]3[C@H]4CCC(C4)[C@H]32)c(C(F)(F)F)n1`, the growth was 41.1%.

For the molecule `N#Cc1c(N)nc2c(c1N)C(c1ccc(F)cc1)c1ccc(N)cc1O2` (configuration not stated), the growth is 103%.

`O=C(CN1C=NC2C(N3CCOCC3)=NC=NC21)c1ccc(Br)cc1` (configuration not stated): the growth is 100%.

Take `CCCCN1CCN(c2ccc3nc(-c4ccc5nc(-c6ccc(OCC)cc6)[nH]c5c4)[nH]c3c2)CC1`: the growth is 67.9%.

For the molecule `CCN(CCO)CCNc1ccc(C)c2sc3cc(Cl)ccc3c(=O)c12`, the growth is 73.1%.

For the molecule `Cc1nn(-c2nc3ccccc3[nH]2)c2c1C(c1ccc(OCC(N)=O)cc1)CC(=O)N2` (configuration not stated), the growth was 100%.

As to `COC(=O)/C(CCC=C(C)C)=C1\[C@@H](OC(C)=O)C[C@@]2(C)[C@H]1C[C@@H](O)[C@H]1[C@@]3(C)CC[C@H](NCCO)[C@@H](C)[C@@H]3CC[C@@]12C`, the growth is 101%.

Turning to `CCCc1c(C)c2sc(=O)[nH]c2[nH]c1=O`, the growth was 96.7%.

As to `O=C(/C=C/c1ccc(Cl)cc1)c1ccc(Nc2nc(NCCO)nc(Nc3ccc(Cl)cc3)n2)cc1`, the growth was 64.8%.

On to `COc1cccc2c(=O)c3c(sc12)c(NCCCNCCO)nc1ccccc13`, for which the growth is 64.9%.

For the molecule `CCCCc1ccc(NS(=O)(=O)c2cc3c4c(c2)CCN4C(=O)CC3)cc1`, the growth was 7.3% (active).

In the case of `O=C1/C(=C/c2ccc(O)cc2)COc2ccc(O)cc21`, the growth is 98.1%.

With `Cc1cc(Nc2ccc(OCc3ccccc3)cc2)nc2cc(O)ccc12`, the growth was 97.5%.

For `O=C(c1nc2ccccc2[nH]1)C1[C@@H](c2cccc(O)c2)C2CC3CCCCC3N2[C@@]12C(=O)Nc1cc(Cl)ccc12` (some centres not stated), the growth was 48.7%.

Consider `O=c1oc2ccc(Br)cc2c(=O)n1-c1ccc(Br)cc1F`, for which the growth is -3.2% (active).

On to `O=C(/C=C/c1ccc(C(F)(F)F)cc1)c1ccc(Nc2nc(NCCO)nc(N3CCOCC3)n2)cc1`, for which the growth was 50.6%.

For `C#CCn1cc(C=C2C(=O)N(C)C(=O)N(C)C2=O)c2cc(Cl)ccc21`, the growth is 94.5%.

Regarding `COc1ccc(/C=C2/SC(=O)N(CC(=O)N3CCN(c4cc5c(cc4F)c(=O)c(C(=O)O)cn5C4CC4)CC3)C2=O)cc1`, the growth was 91.1%.

`CCOC(=O)C1=C(C)N=c2s/c(=C\c3ccccc3O)c(=O)n2C1c1ccc(OC)c2ccccc12` (configuration not stated): the growth is -83.7% (active).

Take `Nc1ccc(-c2ccc(-c3ccccc3N)c3[nH]c4ccccc4c23)cc1`: the growth is 28%.

With `CCOC(=O)c1c2c(n3cccc(Cl)c13)C(=O)c1ncccc1C2=O`, the growth is 77.2%.

For the molecule `O=C(Nc1ccc(C23CC4CC(CC(c5ccccc5)(C4)C2)C3)cc1)c1cccs1`, the growth was 92%.

As to `Cc1ccc2sc3c(NCCCNCCO)nc4ccccc4c3c(=O)c2c1`, the growth was 78.6%.

Consider `COc1ccccc1N1CCN(C(CNS(=O)(=O)c2ccc(Cl)cc2)c2cccnc2)CC1` (configuration not stated), for which the growth was 64.9%.

On to `CCn1c(-c2nonc2Nc2ccc(OC)cc2)nc2ccccc21`, for which the growth was 107%.

`O=C(Nc1ccc(N2CCNCC2)cn1)c1[nH]ncc1Nc1ncnc2sc3c(c12)CCC3`: the growth was -51% (active).

Turning to `O=C(/C=C/c1cccc(Cl)c1)OCc1ccc2cc1OCC#C/C=C\C#CCO2`, the growth is 100%.

For `C[n+]1c2ccccc2nc2ccc(NCCO)cc21`, the growth was 90.8%.

Turning to `Nc1nc2c(ncn2[C@@H]2O[C@H](CS)[C@@H](O)[C@H]2O)c(=O)[nH]1`, the growth was 102%.

Turning to `Cn1c(C(=O)c2cccc3ccccc23)nc2ccccc21`, the growth was -1.45% (active).

In the case of `CC/C(=C(\CC)c1ccc(OCC[N+](C)(C)C)cc1)c1ccc(OC)cc1`, the growth is 59.9%.

Regarding `O=C(Nc1ccc(F)cc1F)c1cc(I)ccc1O`, the growth is 13.3%.

For the molecule `CC(C)Cn1c2c(c(=S)[nH]c1=O)CCC2`, the growth is 97.4%.

Turning to `CNCCNc1nc2ccccc2c2c(=O)c3cccc(C)c3sc12`, the growth was 52.4%.

In the case of `COC(=O)c1c2c(c(C)[n+]([O-])c1C)C(=O)C(NCc1ccc(F)c(F)c1)=CC2=O`, the growth is 2.45% (active).

As to `O=C(Cn1cc(COc2ncnc3c2cnn3-c2ccccc2)nn1)Nc1ccccn1`, the growth is 89.1%.
